Assay results reported in the supplement of paper PMC12350171.
Where a name gives a salt, the structure may show the parent alone.

Tests used:
Settings in all cases: 20 µM
[1] = system: Haemophilus parainfluenzae; assay: growth AUC normalised to DMSO control (fraction of control); higher = less growth inhibition, active = hit call of the paper
Method in brief: (§1)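 Pathogens passaged twice anaerobically were inoculated at a starting OD578 of 0.01 into pre-reduced mGAM plates with drug at 20 μM and 1% DMSO, sealed with breathable membranes. Haemophilus parainfluenzae medium was supplemented with hemin and NAD. OD578 was read hourly for 24 h, with three biological replicates. Growth-curve AUC was computed by the trapezoidal rule up to the exponential-to-stationary transition and normalised to DMSO controls on the same plate.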

[2] = system: Salmonella enterica typhimurium; assay: as above
Method in brief: as §1

Shigella flexneri = assay: as above
Method in brief: as §1

Vibrio cholerae = assay: as above
Method in brief: as §1

[3] = system: Yersinia pseudotuberculosis; assay: as above
Method in brief: as §1

P. vulgatus RND KO = assay: growth AUC normalised to DMSO control (median) (fraction of control); higher = less growth inhibition, active = hit call of the paper
Method in brief: (§2)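 For normalised area under the curve, growth curves were truncated at entry into stationary phase, integrated by the trapezoidal rule and divided against vehicle wells on the same plate. The curves came from strains passaged twice overnight without oxygen and then grown in mGAM in 96-well plates at a starting OD578 of 0.01. Each well held an approved-drug library compound at 20 μM with 1% DMSO, and OD578 was read hourly for 24 h in an anaerobic incubator. Values are medians of three biological replicates.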

P. vulgatus WT = assay: as above
Method in brief: as §2

[4] = system: S. enterica typhimurium WT; assay: as above
Method in brief: as §2

[5] = system: S. enterica typhimurium tolC KO; assay: as above
Method in brief: as §2

Measured: growth AUC normalised to DMSO control
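For growth AUC normalised to DMSO control (median) in this document: active when median AUC fell below 0.1.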

CNC(C)(C)Cc1ccccc1 [Mephentermine hemisulfate]
inactive: [1] 1.09 | [2] 1.03 | Shigella flexneri 1.03 | Vibrio cholerae 1.06 | [3] 0.977 | P. vulgatus RND KO 1.03 | P. vulgatus WT 1.08 | [4] 1 | [5] 0.994

CN1C[C@H](C(=O)N[C@]2(C)O[C@@]3(O)[C@@H]4CCCN4C(=O)[C@H](Cc4ccccc4)N3C2=O)C[C@@H]2c3cccc4[nH]cc(c34)C[C@H]21 [Dihydroergotamine tartrate]
inactive: [1] 1.04 | [2] 0.978 | Shigella flexneri 0.994 | Vibrio cholerae 1.02 | [3] 1.01 | P. vulgatus RND KO 0.989 | P. vulgatus WT 0.996 | [4] 1 | [5] 0.984

COc1ccc2c(c1)[C@]13CCCC[C@@H]1[C@H](C2)N(C)CC3 [Dextromethorphan hydrobromide monohydrate]
inactive: [1] 1.02 | [2] 0.982 | Shigella flexneri 0.988 | Vibrio cholerae 0.955 | [3] 0.97 | P. vulgatus RND KO 1.02 | P. vulgatus WT 1 | [4] 0.995 | [5] 0.985

CC(=O)OC1CN2CCC1CC2 (stereo not given) [Aceclidine hydrochloride]
inactive: [1] 1.02 | [2] 1 | Shigella flexneri 1.01 | Vibrio cholerae 1.03 | [3] 0.994 | P. vulgatus RND KO 0.994 | P. vulgatus WT 1.03 | [4] 1.01 | [5] 0.999

CN[C@@H]1[C@@H](O)[C@@H](O[C@@H]2[C@@H](O)[C@H](O[C@H]3O[C@H](CN)CC[C@H]3N)[C@@H](N)C[C@H]2N)OC[C@]1(C)O.CN[C@@H]1[C@@H](O)[C@@H](O[C@@H]2[C@@H](O)[C@H](O[C@H]3O[C@H]([C@@H](C)N)CC[C@H]3N)[C@@H](N)C[C@H]2N)OC[C@]1(C)O.CN[C@@H]1[C@@H](O)[C@@H](O[C@@H]2[C@@H](O)[C@H](O[C@H]3O[C@H]([C@@H](C)NC)CC[C@H]3N)[C@@H](N)C[C@H]2N)OC[C@]1(C)O [Gentamicine sulfate]
inactive: [1] 0.864 | [2] 1 | Shigella flexneri 1.02 | Vibrio cholerae 1.04 | [3] 1.02 | P. vulgatus RND KO 1.05 | P. vulgatus WT 1.02 | [4] 1 | [5] 1
